From the supplement of paper PMC6897291

How the values were obtained:
[1] = test system: U-2932; test: growth inhibition by drug alone (1 - RLU/untreated control) (fraction); higher = stronger inhibition; conditions: 177Lu-lilotomab satetraxetan 0 ug/ml
Summary of the method: (§1)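 Compound doses on the pre-printed Selleck Cambridge Cancer Compound library plates were 10/100 nM for RIVA cells and 10/1,000 nM for U-2932 cells, seeded at 3,000 cells/well. Before seeding, cells were washed after 18 h with or without a radiolabelled anti-CD37 antibody conjugate (~600 MBq/mg; 0.5 µg/ml RIVA, 1 µg/ml U-2932). Growth inhibition was derived from RealTime-Glo luminescence relative to untreated no-drug control wells. Readings were taken daily starting on day 3, each after 1 h at 37°C, and each well's RLU was divided by the mean of 48 such wells per plate and subtracted from 1.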

[2] = test system: RIVA; test: as above; conditions: 177Lu-lilotomab satetraxetan 0 ug/ml
Summary of the method: as §1

[3] = test system: U-2932; test: growth inhibition by drug plus 177Lu-lilotomab satetraxetan (1 - RLU/untreated control) (fraction); higher = stronger inhibition; conditions: 177Lu-lilotomab satetraxetan 1 ug/ml
Summary of the method: as §1

[4] = test system: RIVA; test: as above; conditions: 177Lu-lilotomab satetraxetan 0.5 ug/ml
Summary of the method: as §1

Row | SMILES | growth inhibition by drug alone ([1]; 10 nM, time (day): 3) | growth inhibition by drug alone ([1]; 10 nM, time (day): 4) | growth inhibition by drug alone ([1]; 10 nM, time (day): 5) | growth inhibition by drug alone ([1]; 10 nM, time (day): 6) | growth inhibition by drug alone ([1]; 1000 nM, time (day): 3) | growth inhibition by drug alone ([1]; 1000 nM, time (day): 4) | growth inhibition by drug alone ([1]; 1000 nM, time (day): 5) | growth inhibition by drug alone ([1]; 1000 nM, time (day): 6) | growth inhibition by drug alone ([2]; 10 nM, time (day): 3) | growth inhibition by drug alone ([2]; 10 nM, time (day): 4) | growth inhibition by drug alone ([2]; 10 nM, time (day): 5) | growth inhibition by drug alone ([2]; 10 nM, time (day): 6) | growth inhibition by drug alone ([2]; 100 nM, time (day): 3) | growth inhibition by drug alone ([2]; 100 nM, time (day): 4) | growth inhibition by drug alone ([2]; 100 nM, time (day): 5) | growth inhibition by drug alone ([2]; 100 nM, time (day): 6) | growth inhibition by drug plus 177Lu-lilotomab satetraxetan ([3]; 10 nM, time (day): 3) | growth inhibition by drug plus 177Lu-lilotomab satetraxetan ([3]; 10 nM, time (day): 4) | growth inhibition by drug plus 177Lu-lilotomab satetraxetan ([3]; 10 nM, time (day): 5) | growth inhibition by drug plus 177Lu-lilotomab satetraxetan ([3]; 10 nM, time (day): 6) | growth inhibition by drug plus 177Lu-lilotomab satetraxetan ([3]; 1000 nM, time (day): 3) | growth inhibition by drug plus 177Lu-lilotomab satetraxetan ([3]; 1000 nM, time (day): 4) | growth inhibition by drug plus 177Lu-lilotomab satetraxetan ([3]; 1000 nM, time (day): 5) | growth inhibition by drug plus 177Lu-lilotomab satetraxetan ([3]; 1000 nM, time (day): 6) | growth inhibition by drug plus 177Lu-lilotomab satetraxetan ([4]; 10 nM, time (day): 3) | growth inhibition by drug plus 177Lu-lilotomab satetraxetan ([4]; 10 nM, time (day): 4) | growth inhibition by drug plus 177Lu-lilotomab satetraxetan ([4]; 10 nM, time (day): 5) | growth inhibition by drug plus 177Lu-lilotomab satetraxetan ([4]; 10 nM, time (day): 6) | growth inhibition by drug plus 177Lu-lilotomab satetraxetan ([4]; 100 nM, time (day): 3) | growth inhibition by drug plus 177Lu-lilotomab satetraxetan ([4]; 100 nM, time (day): 4) | growth inhibition by drug plus 177Lu-lilotomab satetraxetan ([4]; 100 nM, time (day): 5) | growth inhibition by drug plus 177Lu-lilotomab satetraxetan ([4]; 100 nM, time (day): 6)
1 | Nc1ccccc1NC(=O)c1ccc(CNc2nccc(-c3cccnc3)n2)cc1 [Mocetinostat (MGCD0103)] | 0.00982 | 0.0102 | 0.0298 | 0.152 | 0.868 | 0.878 | 0.889 | 0.91 | -0.0534 | -0.0971 | -0.0989 | -0.142 | 0.358 | 0.254 | 0.208 | 0.152 | -0.0242 | -0.00346 | 0.0145 | 0.11 | 0.876 | 0.893 | 0.907 | 0.934 | 0.466 | 0.553 | 0.579 | 0.576 | 0.681 | 0.692 | 0.705 | 0.7
2 | C=C1/C(=C\C=C2/CCC[C@]3(C)[C@@H]([C@H](C)/C=C/[C@H](C)C(C)C)CC[C@@H]23)C[C@@H](O)C[C@@H]1O [Doxercalciferol (Hectorol)] | 0.174 | 0.125 | 0.0899 | 0.0598 | 0.106 | 0.132 | 0.147 | 0.128 | 0.187 | 0.183 | 0.177 | 0.0541 | 0.0648 | 0.127 | 0.103 | 0.0636 | 0.15 | 0.183 | 0.229 | 0.36 | 0.0716 | 0.176 | 0.182 | 0.287 | 0.484 | 0.601 | 0.615 | 0.639 | 0.47 | 0.55 | 0.563 | 0.571
3 | COc1ncc(-c2ccc3nccc(-c4ccnnc4)c3c2)cc1NS(=O)(=O)c1ccc(F)cc1F | 0.726 | 0.786 | 0.81 | 0.821 | 0.87 | 0.935 | 0.961 | 0.972 | 0.856 | 0.892 | 0.918 | 0.933 | 0.898 | 0.925 | 0.943 | 0.953 | 0.744 | 0.769 | 0.769 | 0.768 | 0.908 | 0.958 | 0.976 | 0.982 | 0.897 | 0.937 | 0.952 | 0.961 | 0.937 | 0.963 | 0.97 | 0.975
4 | Cc1cnc(-c2cnc(NCCNc3ccc(C#N)cn3)nc2-c2ccc(Cl)cc2Cl)[nH]1 | 0.154 | 0.101 | 0.0269 | -0.034 | 0.119 | 0.0751 | -0.139 | -0.197 | 0.0622 | 0.0911 | 0.0352 | -0.132 | -0.000657 | 0.0178 | -0.0435 | -0.16 | 0.0605 | 0.123 | 0.113 | 0.204 | 0.0116 | 0.0464 | 0.0105 | 0.0661 | 0.532 | 0.598 | 0.613 | 0.613 | 0.455 | 0.536 | 0.536 | 0.541
